The text below walks through data of PubChem BioAssay.

Molecules are shown by their SMILES. A number with no mark means an inactive call. No rule for the calls is given here.

This assay relates to Aerobactin synthetase IucA (Klebsiella pneumoniae hvKP1). The assay can be described thus: Biochemical IucA enzyme inhibition primary screen of the Spectrum library (AID 1346200).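 Also: 100% = wells without compound and 0% = wells lacking enzyme.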 As to conditions: malachite green pyrophosphate, A620, at 8 µM, active compounds read low.
Turning to `CC(C)C1CCC(C(=O)N[C@@H](Cc2ccccc2)C(=O)O)CC1` (stereo partly specified), the activity remaining was 118%.
Regarding `C=C1C2CC[C@@]3(C)[C@H](c4ccoc4)OC(=O)C[C@]13O[C@H]1CC(=O)C(C)(C)C(CC(=O)OC)C21C` (stereo partly specified), the activity remaining was 124%.
In the case of `COc1ccc2cc1Oc1ccc(cc1)C[C@H]1c3cc(c(OC)cc3CCN1C)Oc1c(OC)c(OC)cc3c1[C@H](C2)N(C)CC3`, the activity remaining was 108%.
As to `COc1cc(O)ccc1C(C)=O`, the activity remaining was 124%.
With `C[C@@H]1CC[C@]2(C(=O)O)CC[C@]3(C)C(=CCC4[C@@]5(C)CC[C@H](O)C(C)(C)C5CC[C@]43C)C2[C@H]1C` (stereo partly specified) the figure was 128%; with `Cc1c(Cl)cccc1Nc1ccccc1C(=O)O`, 82.9%.
